Screens: PubChem BioAssay, National Center for Advancing Translational Sciences (NCATS)
DRD3 antagonist: blocks the human D3 dopamine receptor; D3R cells, DiscoveRx beta-arrestin luminescence, antagonist mode; hits give low values; max response, negative = inhibition, %; actives 2.5% (n = 360,000); AID 652054; in the data active means max response below about -50%; inconclusive means no clear call, values can overlap the other calls; further: on the % scale 0 is the no-effect control and ±100 the full control effect
Target sequence (P35462 whole entry, looked up): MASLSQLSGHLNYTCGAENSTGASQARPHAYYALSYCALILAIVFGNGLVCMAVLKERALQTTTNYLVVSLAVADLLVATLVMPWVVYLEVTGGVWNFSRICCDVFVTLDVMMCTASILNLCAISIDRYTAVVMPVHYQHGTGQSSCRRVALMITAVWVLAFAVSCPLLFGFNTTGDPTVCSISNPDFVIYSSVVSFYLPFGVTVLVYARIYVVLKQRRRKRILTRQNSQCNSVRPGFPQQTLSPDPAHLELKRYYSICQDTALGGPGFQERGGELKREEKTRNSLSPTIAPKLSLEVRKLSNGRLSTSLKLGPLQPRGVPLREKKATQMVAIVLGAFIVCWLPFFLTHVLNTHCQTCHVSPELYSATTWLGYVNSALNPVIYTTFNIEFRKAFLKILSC
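Cells plated overnight at 1500 cells/well, then exposed to library compounds with dopamine controls for 90 minutes at 37 degrees C. DiscoveRx reagent added for 30–60 minutes at room temperature; luminescence read, quantitative HTS format.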
D1 antag: antagonists of human D1 dopamine receptor. P21728. activity change, negative = inhibition, % at 10 µM. actives 3.2% (n = 360,000). AID 504652. HEK293 TREx D1 cells, calcium flux, dopamine EC80; hits give low values; in the data active means activity change below about -30%; further: on the % scale 0 is the no-effect control and ±100 the full control effect
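HEK293 T-REx cells expressing inducible, force-coupled D1 receptor; no-wash Ca dye, 30–90 min RT. Cmpd → 180 s read at 1 Hz → EC80 DA → 180 s read.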
BCR signal inh: blocks chronic active B-cell receptor signaling. Potency, µM (doses to about 46.1 µM), for the others: top-dose activity change, negative = inhibition, hits mostly inhibitors. ABC-DLBCL IkBa-CBG/CBR reporter, luminescence ratio, 4 h. actives 0.05% (n = 340,000). AID 493014; active means well fitted inhibition curve with a large enough effect in the signal ratio, with a control signal flat, not every such curve was filed as active; inconclusive means small, poorly fitted or top-dose-only effect, or effect the other way, or a change in a side signal; the % refers to the signal ratio;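 further: potency means the concentration at half of the fitted maximal effect; plate controls were basal doxycycline-induced cells for no effect and cells given 10 µM MG132 for full effect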
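TMD8 ABC-DLBCL cells carrying doxycycline-inducible green luciferase fused to IkappaBalpha plus unfused red luciferase were exposed to compounds (up to 46 uM) for 4 hrs at 37C. Activity came from the overlap-corrected green/red luminescence ratio.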
D1 ag: agonists of human D1 dopamine receptor | P21728 | HEK293 T-REx D1 cells, calcium flux, agonist mode | activation, % at 2 µM | actives 1% (n = 360,000) | AID 504660; in the data active means activation above about 30%; further: 0% is about no effect
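Inducible HEK293 T-REx D1 cells, force-coupled to calcium signalling, were plated at 4000 cells/well with tetracycline and held overnight at 30 C. After no-wash calcium dye loading, compound-evoked calcium rise over 180 s flagged agonists.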
D1 PAM: potentiators of human D1 dopamine receptor. P21728. HEK293 TREx D1 cells, calcium flux, dopamine EC20 potentiation. potentiation, % at 10 µM. actives 0.036% (n = 360,000). AID 504651; in the data active means potentiation above about 30%; further: 0% is about no effect
DRD3 agonist: D3 dopamine receptor (human) agonism | P35462 | D3R DiscoveRx beta-arrestin cells, luminescence, 90 min | max activation, % | actives 0.58% (n = 410,000) | AID 652048; in the data active means max activation above about 30%; further: 0% is about no effect
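Agonist mode: compounds and dopamine controls were applied to plated cells for 90 min at 37 degrees C after an overnight attachment at 1500 cells/well. Luminescent read-out followed 30 - 60 minutes at room temperature with DiscoveRx detection reagent.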
* hit, by the source's call; ? = inconclusive; / = no result shown; [ ] = dose if it differs, or a comment. An excerpt weighted towards active compounds, which were near 6% of everything screened.

SMILES | DRD3 antagonist | D1 antag | BCR signal inh | D1 ag | D1 PAM | DRD3 agonist
O=C(CN(Cc1ccco1)C(=O)CNS(=O)(=O)c1ccc(Cl)cc1)NCc1ccco1 | 12 | -52* | 2% | 0 | -1 | -7
COc1ccc(N2C(=O)CC(Sc3nc(C)cc(C)c3C#N)C2=O)cc1 (centres undefined) | -19 | -5 | -21% | 4 | 0 | -9
Cc1c(-c2cccc(NC(=O)Nc3ccc(Cl)cc3)c2)nc2ncccn12 | / | -18 | / | 3 | -5 | -7
CCOc1ccc(OCCNCc2ccc(OC(C)C(=O)N(C)C)c(OCC)c2)cc1 (centres undefined) | 5 | 10 | 0% | 56* | -2 | 1
Cc1ccc(-c2nnc(Nc3ccc(O)cc3)c3ccccc23)cc1S(=O)(=O)N1CCN(C)CC1 | / | 1 | / | 0 | -1 | -6
CCCN(CCC)CC(O)COc1ccc2c(c1)OCO2 (centres undefined) | 9 | -45* | -1% | 2 | -6 | -9
CCN(CCO)c1ccc(Nc2cc(-c3ccc(-c4ccccc4)cc3)ncn2)cc1 | 105 | / | / | / | / | 18
O=C(O)c1cccc(Nc2ccc([N+](=O)[O-])cn2)c1 | -19 | -35* | ? | -1 | -6 | -9
O=C1CCN(Cc2ccccc2)C=C1C(=O)c1ccccc1 | -20 | / | / | / | / | 47*
C=CCC(C(=O)NC(C)c1ccccc1)C(=O)NC(C)c1ccccc1 (centres undefined) | -29 | -18 | 4% | 32* | 7 | -8
CC(=O)c1ccccc1OCCOCCOc1ccccc1C(C)=O | 6 | -34* | -1% | 25 | -7 | 8
COc1ccc(C2=Nc3ccccc3N(C(=O)c3ccc(C(F)(F)F)cc3)C2C(=O)Nc2c(C)cccc2C)cc1 (centres undefined) | 2 | / | / | / | / | 7
CCCCn1c(C)cc2c(c1=O)C1O[C@](c3ccsc3)(Cc3ccccc31)O2 | / | 5 | 5%[9.22 µM] | 2 | 4 | /
Cc1cc(C)n(CCOc2nonc2N)n1 | 7 | 4 | -8% | 3 | -2 | 11
COC(=O)C1(C)NC(c2ccc(O)cc2)C2C(=O)N(c3ccc(C)cc3)C(=O)C21 (centres undefined) | 8 | -42* | 10% | 3 | -6 | 1
CCOC(=O)N1CCN(Cc2ccccc2Cl)CC1 | -12 | 6 | / | 0 | -6 | -7
CCn1c(-c2cc(Br)cc(OC)c2O)nc2cc(S(=O)(=O)N(C)C)ccc21 | -5 | -3 | 0% | 2 | 0 | 37*
O=C(CCn1cnnn1)N1CCCC(Nc2ccc(F)cc2)C1 (centres undefined) | 6 | -35* | 2% | 11 | -4 | 0
CC1(C(=O)NCc2ccccc2)Cc2c(-c3ccc(C(N)=O)cc3)ccnc2O1 (centres undefined) | ? | / | / | / | / | 58*
CCC(CC)NCc1ccc2c(c1)c1ccccc1n2CC | 0 | 12 | ? | 60* | 2 | -7
Cc1cc(=O)n2c(nc3ccccc32)s1 | 8 | / | / | / | / | 5
CCn1c(C(=O)NCc2cccc(Br)c2)cc2oc3ccccc3c21 | / | 23 | / | 11 | -3 | -10
CC(C)c1nc2sc3c(=O)[nH]cnc3c2c2c1CCCC2 | 27 | 26 | -4% | 1 | -1 | 5
COc1ccccc1Cc1c(-c2ccc(OC)c(OC)c2)nc2ccc(C)cn12 | 48 | / | / | / | / | 7
COc1ccc(S(=O)(=O)c2cn(CC(=O)Nc3ccccc3)c3ccc(Cl)cc3c2=O)cc1 | / | -45* | / | 6 | 1 | 2
SMILES | DRD3 antagonist | D1 antag | BCR signal inh | D1 ag | D1 PAM | DRD3 agonist
N#Cc1nc(COc2ccccc2F)oc1NCc1ccc(F)cc1 | -28 | -25 | ? | 5 | -6 | 4
Cc1cc(C)c2c(=O)cc(C(=O)NCc3ccccc3)oc2c1 | -53* | 2 | 7% | 7 | -6 | -46
COc1ccccc1NC(=O)Nc1ccc(N2CCOCC2)cc1 | -16 | -43* | ? | -1 | 0 | 7
COc1ccc(-c2nnc(SCc3ccccc3F)o2)cc1 | -11 | 1 | 5% | 3 | 0 | 6
COc1ccc(-c2noc(-c3ccc(NCC4CCCO4)c([N+](=O)[O-])c3)n2)cc1 (centres undefined) | / | -58* | / | 3 | -2 | 9
COc1cc(C)ccc1S(=O)(=O)NC(=O)C1(C)CCN1C(=O)c1ccc(C2CCCCC2)cc1 (centres undefined) | 0 | / | / | / | / | -9
N#Cc1nc(-c2ccc(COc3ccccc3)o2)oc1NCc1cccnc1 | / | -7 | / | -2 | -1 | 1
CC(C)(C)C1C/C(=C/c2ccccn2)C(=O)/C(=C/c2ccccn2)C1 (centres undefined) | -53* | 2 | ? | 0 | -3 | -9
COc1ccc(C(=O)Nc2nc3n(n2)C(c2ccc(Cl)cc2)C=C(c2ccccc2)N3)cc1OC (centres undefined) | / | -2 | / | 39* | -1 | 5
O=C(N/N=C/c1cc(Cl)cc(Cl)c1O)c1ccncc1 | 18 | 0 | 13% | 68* | 2 | 6
COC(=O)C1C(O)CCC2CN3CCc4c([nH]c5ccccc45)C3CC21 (centres undefined) | ? | 0 | ? | 2 | -11 | -12
COC(=O)C1=C(C(C)=O)C(c2ccc(C)cc2)n2nnnc2N1 (centres undefined) | ? | -15 | 8% | 5 | -9 | -2
O=C(CN(Cc1ccccc1)C1=NCCS1)c1ccc(Cl)cc1 | -64* | 2 | -4% | 2 | 4 | -12
CCN(CC)CCn1c(=S)[nH]c2cc(C(=O)NCCc3ccc(OC)c(OC)c3)ccc2c1=O | ? | / | / | / | / | -6
Clc1cccc(Cl)c1CSc1nnc(-c2ccncc2)s1 | 18 | -16 | 7% | 144* | 13 | 8
O=C(COC(=O)CN1C(=O)C2CCCCC2C1=O)NNC(=O)c1ccc(Cl)cc1 (centres undefined) | -75* | -13 | 9% | 2 | -2 | -3
CCOC(=O)NC(c1cccc(Cl)c1)C1CCCCCC1=O (centres undefined) | 10 | -11 | ? | 0 | -4 | 0
O=C(O)C1(C(=O)O)CCCC1 | 3 | / | / | / | / | 6
O=C(COC(=O)Cc1n[nH]c(=O)c2ccccc12)NNC(=O)c1ccc(Cl)cc1 | -131* | 4 | 2% | 1 | -1 | -26
CC1(C(=O)NS(=O)(=O)c2ccc(F)cc2F)CCN1C(=O)c1ccc(C2CCCCC2)cc1 (centres undefined) | 0 | / | / | / | / | 12
Cc1ccc(Nc2nc(CSc3nnnn3-c3ccccc3)cs2)cc1 | 1 | 5 | / | 1 | -3 | 2
CC(O)[C@H]1CC[C@H]2[C@@H]3CC[C@H]4C[C@H](O)CC[C@]4(C)[C@H]3[C@H](O)C[C@]12C (some centres undefined) | 42 | -50* | -18% | 72* | -3 | 10
